Our source for the composite z-score and z-score values is PubChem BioAssay.

“And” between values parts separate entries of the source, which are not always exact repeats. Equal entries are not always repeated. The source made the active and inactive calls.

Test [1] can be described thus: small molecules captured by biotinylated probe aFSTL3 – biochemical, small-molecule microarray, fluorescence 635/667, stem cell growth factor project, primary screen (AID 1064).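 Note: measures binding of the biotinylated anti-FSTL3 antibody to printed compounds.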 Conditions: higher = more signal.
Test [2] can be described thus: binders from COS7 lysate, DM2A8 probe, primary screen, torsin A project, cell lysate, small-molecule microarray, fluorescence 635/667 (AID 1065). Conditions: higher = more signal, COS7 lysate expressing mutant human TOR1A.
The nature of test [3]: small molecules captured by biotinylated probe aFGF2 – biochemical, small-molecule microarray, fluorescence 635/667, stem cell growth factor project, primary screen (AID 1067).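 Note: measures binding of biotinylated aFGF2 protein to printed compounds on slides; z-score merges feature fluorescence and signal-to-noise across triplicate slides.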 Conditions: higher = more signal.
A short description of test [4]: small molecules captured by biotinylated probe aFGF10 – biochemical, small-molecule microarray, fluorescence 635/667, stem cell growth factor project, primary screen (AID 1071).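 Note: score merges 667 nm spot intensity and signal to noise from triplicate slides.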 Particulars: higher = more signal.
The target in test [5] is Neurogenic locus notch homolog protein 2 (Homo sapiens) (UniProt Q04721). Put plainly: small molecules binding Notch2 protein – biochemical, small-molecule microarray, 635 nm fluorescence, stem cell growth factors, primary screen (AID 1073). Particulars: higher = more signal.
The target of test [6] is Pro-neuregulin-1, membrane-bound isoform (Homo sapiens) (UniProt Q02297). The test can be described thus: small molecules binding neuregulin-1 protein – biochemical, small-molecule microarray, fluorescence 635/667, psychiatric disease protein project, primary screen (AID 1075).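 Note: score combines 667 nm spot fluorescence with signal to noise.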 Particulars: NRG1 binding, 635 nm fluorescence, higher = more signal.
Pro-neuregulin-1, membrane-bound isoform (Homo sapiens), sequence (Q02297 whole entry, looked up, the tested form may be a part, canonical isoform): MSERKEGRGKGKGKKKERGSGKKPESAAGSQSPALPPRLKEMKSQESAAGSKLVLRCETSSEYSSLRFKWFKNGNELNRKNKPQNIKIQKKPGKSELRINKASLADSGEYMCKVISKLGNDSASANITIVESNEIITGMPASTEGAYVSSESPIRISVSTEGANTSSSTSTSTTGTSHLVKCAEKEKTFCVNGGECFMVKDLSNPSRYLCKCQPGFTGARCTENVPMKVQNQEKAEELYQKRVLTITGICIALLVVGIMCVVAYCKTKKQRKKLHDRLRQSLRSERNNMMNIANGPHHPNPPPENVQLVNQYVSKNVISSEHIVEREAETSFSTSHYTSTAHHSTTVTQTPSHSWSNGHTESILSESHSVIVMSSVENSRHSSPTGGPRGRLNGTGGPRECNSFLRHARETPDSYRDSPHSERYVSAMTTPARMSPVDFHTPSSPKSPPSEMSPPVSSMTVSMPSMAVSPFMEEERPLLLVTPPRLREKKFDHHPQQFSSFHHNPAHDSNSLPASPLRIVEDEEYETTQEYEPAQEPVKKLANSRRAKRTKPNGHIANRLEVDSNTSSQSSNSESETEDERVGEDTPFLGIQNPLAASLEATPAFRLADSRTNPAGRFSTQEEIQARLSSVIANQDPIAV
Test [7] deals with Neuregulin-1 EGF-like domain. Put plainly: small molecules binding NRG1 EGF domain – biochemical, small-molecule microarray, 635 nm fluorescence, primary screen (AID 1081).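 Note: binding of the protein to compounds printed on small-molecule microarray slides.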 Conditions: higher = more signal.
Test [8] is described as follows: FRG1 expression reporter modulators in myotubes – cell-based, C2C12 myotubes, firefly/Renilla luciferase, luminescence, FRG1 inhibition for FSHD, primary screen (AID 1084). Particulars: FRG1 promoter luciferase, higher = more signal, called active from +8 up or from −8 down.
Test [9] is described as follows: small molecules captured by biotinylated probe aFST – biochemical, small-molecule microarray, fluorescence 635/667, stem cell growth factor project, primary screen (AID 1086).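 Note: score merges 667 nm fluorescence with signal-to-noise of each printed compound spot.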 Conditions: higher = more signal.
Test [10] can be described thus: binders of probe aHhip on microarray, primary screen, stem cell growth factor project, biochemical, small-molecule microarray, fluorescence 635/667 (AID 1087).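 Note: score merges spot fluorescence at 667nm with spot signal to noise ratio.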 Particulars: higher = more signal.
Test [11] concerns PRMT1 (protein arginine N-methyltransferase 1). Put plainly: small molecules binding arginine methyltransferase PRMT1 – biochemical, small-molecule microarray, 635 nm fluorescence, primary screen (AID 1088).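 Note: binding of Prmt1 protein to compounds spotted on small-molecule microarray slides.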 Conditions: higher = more signal.
Test [12] is described as follows: growth effects on S. cerevisiae YJM789 – YJM789 clinical isolate, OD600, 24 h, basal, primary screen (AID 1089).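 Note: growth of clinical yeast isolate S. cerevisiae YJM 789 seeded 1000 cells per well; test concentration not given here.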 Particulars: higher = more signal, called active from +8 up or from −8 down.
Test [13] can be described thus: S. pombe growth modifiers, basal conditions – strain 972, OD600, 24 h, no modulator, primary screen (AID 1090).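 Note: basal condition with compound alone and no growth modifier present; test concentration not given here.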 Conditions: S. pombe 972 growth, higher = more signal, called active from +8 up or from −8 down.
Test [14] can be described thus: budding yeast growth modifiers under rapamycin – strain BY4716, OD600, 96 h, primary screen (AID 1091). Note: test concentration not given here. Conditions: S. cerevisiae BY4716 + rapamycin, higher = more signal, called active from +8 up or from −8 down.
In test [15] the target is Torsin-1A-interacting protein 2 (Homo sapiens) (UniProt Q8NFQ8). Put plainly: small molecules binding lysate-expressed LULL1 – cell lysate, human LULL1 lysate, 635/667 nm fluorescence, primary screen (AID 1092).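 Note: probe is lysate of COS7 cells overexpressing human LULL1; score merges per-feature 667 nm fluorescence with signal-to-noise.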 Conditions: small-molecule microarray, hLULL1 lysate binding, 635 nm fluorescence; higher = more signal.
Torsin-1A-interacting protein 2 (Homo sapiens), sequence (Q8NFQ8 whole entry, looked up): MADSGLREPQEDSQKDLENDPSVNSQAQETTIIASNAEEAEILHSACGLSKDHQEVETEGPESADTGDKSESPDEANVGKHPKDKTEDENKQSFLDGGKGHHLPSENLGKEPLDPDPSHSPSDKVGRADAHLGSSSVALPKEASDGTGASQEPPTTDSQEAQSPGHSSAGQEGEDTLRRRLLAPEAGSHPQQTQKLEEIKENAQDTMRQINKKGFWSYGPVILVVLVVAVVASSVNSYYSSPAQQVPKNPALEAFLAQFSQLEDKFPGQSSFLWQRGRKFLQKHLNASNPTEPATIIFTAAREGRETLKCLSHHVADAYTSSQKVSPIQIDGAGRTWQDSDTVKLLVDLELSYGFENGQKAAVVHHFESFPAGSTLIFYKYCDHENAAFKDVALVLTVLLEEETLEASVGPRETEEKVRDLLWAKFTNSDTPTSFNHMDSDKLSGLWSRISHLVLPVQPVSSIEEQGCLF
The nature of test [16]: optical density change of DRC41 E. coli – strain DRC41, OD650, 24 h, E. coli filamentation project, primary screen (AID 1093).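 Note: MC1000 strain lacking acrAB efflux and sulA so SOS filamentation is blocked; test concentration not given here.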 Conditions: E. coli DRC41 growth, higher = more signal, called active from +8 up or from −8 down.
A short description of test [17]: probe aLefty2 binding to arrayed compounds – biochemical, biotinylated probe, 635/667 nm fluorescence, primary screen (AID 1094).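 Note: score merges spot fluorescence near 667 nm with spot signal-to-noise ratio.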 Conditions: small-molecule microarray, higher = more signal.
Test [18] concerns Noggin (protein binding on small-molecule microarray). The test can be described thus: small molecules binding Noggin protein – biochemical, 635/667 nm fluorescence, primary screen (AID 1095).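 Note: score merges 667 nm feature fluorescence with signal to noise over triplicate slides.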 Conditions: 635 nm fluorescence, higher = more signal.
Test [19] addresses Neurogenic locus notch homolog protein 3 (Homo sapiens) (UniProt Q9UM47). The test can be described thus: small molecules binding NOTCH3 protein – biochemical, 635/667 nm fluorescence, primary screen (AID 1096). Particulars: small-molecule microarray, 635 nm fluorescence, higher = more signal.
A short description of test [20]: probe aEGFR binding to arrayed compounds – biochemical, biotinylated probe, 635/667 nm fluorescence, primary screen (AID 1097).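 Note: probe is a biotinylated anti-EGFR antibody binding compounds printed on slides; score combines fluorescence near 667 nm and signal to noise of each spot.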 Conditions: small-molecule microarray, higher = more signal.

Neurogenic locus notch homolog protein 3 (Homo sapiens), sequence (Q9UM47 whole entry, looked up): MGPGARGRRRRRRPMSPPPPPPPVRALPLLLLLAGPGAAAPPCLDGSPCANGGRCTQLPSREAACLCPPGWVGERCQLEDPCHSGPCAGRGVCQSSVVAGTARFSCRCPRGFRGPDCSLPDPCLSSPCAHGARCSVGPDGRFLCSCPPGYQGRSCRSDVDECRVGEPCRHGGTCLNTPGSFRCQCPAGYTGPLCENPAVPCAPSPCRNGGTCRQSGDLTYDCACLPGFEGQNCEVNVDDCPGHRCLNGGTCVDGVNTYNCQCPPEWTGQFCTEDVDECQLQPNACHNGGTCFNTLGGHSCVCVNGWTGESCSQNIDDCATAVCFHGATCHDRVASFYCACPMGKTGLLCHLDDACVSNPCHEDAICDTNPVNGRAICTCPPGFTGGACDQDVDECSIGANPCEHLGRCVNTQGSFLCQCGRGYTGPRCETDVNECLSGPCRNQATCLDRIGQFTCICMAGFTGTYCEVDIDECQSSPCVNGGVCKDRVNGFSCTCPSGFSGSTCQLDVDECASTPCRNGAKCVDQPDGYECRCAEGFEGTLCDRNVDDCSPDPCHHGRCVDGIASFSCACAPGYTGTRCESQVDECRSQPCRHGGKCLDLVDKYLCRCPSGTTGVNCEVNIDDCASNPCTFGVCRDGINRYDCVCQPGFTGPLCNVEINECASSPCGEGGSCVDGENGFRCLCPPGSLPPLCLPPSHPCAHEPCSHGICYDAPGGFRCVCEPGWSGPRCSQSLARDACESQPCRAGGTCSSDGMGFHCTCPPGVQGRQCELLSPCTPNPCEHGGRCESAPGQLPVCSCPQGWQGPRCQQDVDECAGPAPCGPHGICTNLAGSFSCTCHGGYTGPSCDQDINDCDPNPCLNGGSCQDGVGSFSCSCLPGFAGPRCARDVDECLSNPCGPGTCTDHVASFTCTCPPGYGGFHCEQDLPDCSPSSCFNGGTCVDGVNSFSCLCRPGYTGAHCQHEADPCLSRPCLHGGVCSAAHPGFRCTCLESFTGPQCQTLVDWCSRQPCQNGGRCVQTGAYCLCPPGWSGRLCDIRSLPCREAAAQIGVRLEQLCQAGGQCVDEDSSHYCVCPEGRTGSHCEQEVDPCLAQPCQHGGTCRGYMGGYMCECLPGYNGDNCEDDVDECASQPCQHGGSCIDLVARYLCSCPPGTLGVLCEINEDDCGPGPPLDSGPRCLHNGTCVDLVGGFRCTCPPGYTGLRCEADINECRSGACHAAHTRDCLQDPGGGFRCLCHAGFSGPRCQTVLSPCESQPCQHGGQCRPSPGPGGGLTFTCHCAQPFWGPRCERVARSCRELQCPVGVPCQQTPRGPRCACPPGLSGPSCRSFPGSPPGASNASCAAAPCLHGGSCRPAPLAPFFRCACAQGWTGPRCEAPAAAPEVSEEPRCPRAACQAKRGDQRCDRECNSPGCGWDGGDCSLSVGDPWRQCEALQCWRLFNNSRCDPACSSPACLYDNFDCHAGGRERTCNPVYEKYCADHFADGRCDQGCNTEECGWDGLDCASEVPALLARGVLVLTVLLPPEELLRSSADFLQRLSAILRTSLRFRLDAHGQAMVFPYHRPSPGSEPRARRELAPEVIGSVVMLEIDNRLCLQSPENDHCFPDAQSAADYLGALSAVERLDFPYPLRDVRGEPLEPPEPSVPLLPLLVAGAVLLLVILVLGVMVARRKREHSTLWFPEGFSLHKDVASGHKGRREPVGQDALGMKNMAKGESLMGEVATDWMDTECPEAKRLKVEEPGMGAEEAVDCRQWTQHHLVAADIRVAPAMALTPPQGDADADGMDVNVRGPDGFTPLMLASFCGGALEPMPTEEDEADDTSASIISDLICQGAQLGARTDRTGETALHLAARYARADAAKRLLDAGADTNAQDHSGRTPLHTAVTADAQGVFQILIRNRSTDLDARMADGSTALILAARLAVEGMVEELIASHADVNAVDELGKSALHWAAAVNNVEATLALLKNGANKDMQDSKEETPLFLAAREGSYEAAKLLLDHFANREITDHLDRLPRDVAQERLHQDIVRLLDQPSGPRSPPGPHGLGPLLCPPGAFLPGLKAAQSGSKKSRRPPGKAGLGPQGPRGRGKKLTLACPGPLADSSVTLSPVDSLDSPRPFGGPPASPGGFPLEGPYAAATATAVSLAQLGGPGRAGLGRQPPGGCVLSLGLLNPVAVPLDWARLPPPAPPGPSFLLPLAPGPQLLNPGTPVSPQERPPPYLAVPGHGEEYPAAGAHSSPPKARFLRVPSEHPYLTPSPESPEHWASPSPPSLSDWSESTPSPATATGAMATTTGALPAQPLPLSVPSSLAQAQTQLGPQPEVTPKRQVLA

With `COc1ccc(COC(=O)NN=C2C[C@@H](O)[C@@H](O)[C@@H]3[C@@H]4C(=O)N(C(C)(C)C)C(=O)[C@@H]4CC[C@H]23)cc1`, the composite z-score in test [1] was -0.494; in [2] it was 0.602; in test [3] it was -0.0439; in test [4], 0.799; in [5] it was 0.29; in [6], 1.46. For the same molecule, the composite z-score in [7] was 1.13; in test [9] it was 0.0715; in test [10], -0.13; in test [11], 1.28; in test [15], 2.14; in test [17], -0.277. Besides, the composite z-score in test [18] is 0.468; in [19] it was 0.469; in test [20], -0.132. Also, the z-score in test [8] was -1.03 (inactive); in [12], -1.76 (inactive); in test [13], -1.05 (inactive); in test [14], -0.715 (inactive); in test [16], -0.0531 (inactive).

On to `C=C[C@@H](OC)[C@H](O)c1ccc(O)c(F)c1`, for which the composite z-score in test [1] was 1.24 and 0.937; in test [2], -0.598 and -1.38; in test [3], -0.183 and -0.222; in test [4], -0.609 and -0.315; in test [5], -1.74 and -0.398; in [6], -0.725 and -0.815. For the same molecule, the composite z-score in test [7] was -0.564 and -0.928; in test [9], -1.4 and -1.25; in test [10], -0.0708 and -0.175; in [11], -0.846 and -1.51; in test [15] it was -0.329 and -0.941; in [17], -0.257 and -0.124. In addition, the composite z-score in [18] was -2.13 and -1.13; in [19], -1.37 and -0.192; in test [20], -0.435 and -0.299. For the same molecule, the z-score in test [8] is 0.679 (inactive) and -0.707 (inactive); in [12], 0.144 (inactive) and -3.13 (inactive); in test [13], -1.44 (inactive) and -3.23 (inactive); in test [14], 0.126 (inactive) and -0.692 (inactive); in test [16], 0.401 (inactive) and 1.45 (inactive).

For the molecule `CC(=O)OC[C@H]1O[C@H](C#CC(C)(C)C)C=C[C@@H]1OC(C)=O`, the composite z-score is -0.358 in test [1]; -0.159 in [2]; -0.126 in test [3]; 0.039 in test [4]; 1.01 in test [5]; 1.38 in [6]. Further, the composite z-score is 1.25 in test [7]; 0.454 in test [9]; 0.164 in test [10]; 0.975 in test [11]; 1.3 in [15]; -0.177 in [17]. Moreover, the composite z-score in test [18] is 0.369; in [19], 0.695; in [20] it was 0.0168. For the same molecule, the z-score in [8] was -0.259 (inactive); in test [12], -0.0789 (inactive); in test [13], -1.48 (inactive); in test [14], -0.589 (inactive); in test [16], 0.459 (inactive).

For `CO[C@H]1COC(=O)CC=C[C@@H](C)COC(=O)[C@H](CCSC)NC(=O)CC=C[C@@H]1C`, the composite z-score in test [1] is -0.638 and -0.893; in test [2], 2.71 and 2.84; in test [3], 0.561 and -0.386; in [4] it was -0.174 and -0.853; in test [5], -0.375 and -0.583; in test [6] it was -0.591 and -1.25. Further, the composite z-score in [7] is 1.01 and 0.444; in test [9], 0.536 and 0.0907; in [10] it was 0.12 and -0.154; in test [11], 1.55 and 1.54; in test [15], -0.649 and -1.15; in test [17] it was -0.114 and -0.0629. Moreover, the composite z-score is 1.64 and 2.04 in [18]; 0.593 and 0.59 in test [19]; 0.49 and 0.59 in test [20]. The z-score in test [8] is -0.172 (inactive) and -0.845 (inactive); in test [12], 0.833 (inactive) and -0.697 (inactive); in test [13] it was -0.201 (inactive) and -0.712 (inactive); in [14], 0.35 (inactive) and -0.862 (inactive); in test [16], 0.32 (inactive) and -0.145 (inactive).

With `C=CCN(Cc1ccccc1)C(=O)C(c1cccs1)N(C(=O)/C=C\C(=O)O)c1ccc(CCO)cc1` (stereo not given), the composite z-score in test [1] was 1.05 and 0.697; in test [2] it was -1.89 and -1.8; in test [3], -0.175 and -0.232; in test [4], -1.05 and -0.73; in test [5] it was -1.36 and -1.96; in test [6], -0.789 and -0.264. Also, the composite z-score is 1.25 and 1.43 in test [7]; -0.966 and -0.865 in test [9]; -0.369 and 0.205 in [10]; -0.0611 and -0.636 in test [11]; 3.59 and 1.9 in [15]; -0.0927 and -0.205 in test [17]. The composite z-score in test [18] was -2.05 and -1.63; in [19] it was -1.46 and -0.922; in test [20], -0.239 and -0.321. Besides, the z-score in [8] is 0.0388 (inactive) and -0.725 (inactive); in [12] it was -0.0499 (inactive) and -0.0798 (inactive); in test [13], -0.0594 (inactive) and 0.33 (inactive); in test [14], -0.184 (inactive) and 0.0995 (inactive); in [16], 0.478 (inactive) and -0.0137 (inactive).

In the case of `COC(=O)[C@H](C)NC(=O)CCC1CC(OC(=O)NCCc2ccc(F)cc2)CC2(CCCC(COC(=O)NCCCN3CCCC3=O)O2)O1` (stereo not given in full), the composite z-score in test [1] is -0.78; in test [2], 0.267; in test [3] it was -0.0358; in [4] it was 0.404; in test [5], 1.25; in [6], 0.623. For the same molecule, the composite z-score is 1.2 in test [7]; 0.367 in [9]; 0.0373 in [10]; 1.55 in test [11]; 1.64 in test [15]; -0.168 in test [17]. Besides, the composite z-score in test [18] was 0.727; in test [19], 1.03; in [20], -0.0505. The z-score in test [8] was 0.434 (inactive); in test [12], -0.432 (inactive); in test [13], 0.899 (inactive); in test [14] it was 0.849 (inactive); in [16], -0.681 (inactive).

In the case of `CC(C)=NOCc1ccc(-c2cn([C@@H]3COC[C@H]3O)nn2)cc1`, the composite z-score in test [1] was -0.401; in [2], 0.032; in [3] it was -0.0268; in [4], 0.543; in [5], 0.31; in test [6] it was -0.766. The composite z-score is 0.718 in test [7]; 0.169 in [9]; 0.0722 in [10]; -0.253 in [11]; 0.226 in test [15]; 0.0434 in test [17]. The composite z-score is 0.485 in test [18], -0.328 in [19] and -0.0025 in test [20]. Also, the z-score was 0.0937 (inactive) in test [8]; 0.279 (inactive) in test [12]; 0.132 (inactive) in test [13]; -0.738 (inactive) in test [14]; 0.484 (inactive) in test [16].

Turning to `C=CCN(C(=O)C(c1cccs1)N(C(=O)/C=C\C(=O)O)c1ccc(CCO)cc1)C(C)(C)C` (stereo not given), the composite z-score was 0.396 and 0.476 in [1]; -0.534 and -0.804 in [2]; -0.212 and -0.192 in [3]; -0.439 and -1.66 in test [4]; -0.898 and -1.52 in test [5]; 1.04 and 2.28 in test [6]. In addition, the composite z-score in test [7] was 0.71 and 1.3; in [9] it was -0.23 and -0.706; in test [10] it was -0.0618 and -0.134; in test [11], -0.417 and -0.231; in test [15] it was 3.58 and 3.17; in test [17], -0.0964 and -0.116. Further, the composite z-score was -2.17 and -1.9 in [18]; -0.583 and -1.21 in test [19]; -0.106 and -0.209 in test [20]. Further, the z-score in [8] was 1.28 (inactive) and 0.16 (inactive); in test [12], -0.042 (inactive) and 0.181 (inactive); in test [13], -0.701 (inactive) and 0.442 (inactive); in [14], -0.3 (inactive) and -0.104 (inactive); in test [16], 0.286 (inactive) and -0.294 (inactive).
